The values that follow come from PubChem BioAssay (EPA / NIEHS).

A short description of experiment [1]: Tanguay_ZF_120hpf_DP24: Oregon State University Tanguay Lab 24 Hour Post-fertilization zebrafish Assay for Delayed Development (AID 2284390). The method in brief: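 Dechorionated 5D wild-type zebrafish embryos exposed statically from 6 hpf, one per well, 0.64% DMSO final, 28 C, sealed and dark. Developmental progression scored at 24 hpf by brightfield as binary present/absent; dead embryos excluded.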

A short description of experiment [2]: Tanguay_ZF_120hpf_CRAN: Oregon State University Tanguay Lab 120 Hour Post-fertilization zebrafish Assay for Craniofacial Malformation (AID 2284397). The protocol: (§1) Tanguay_ZF_120hpf is a whole embryo, multiplexed endpoint assay using zebrafish larvae exposed for 120 hours post fertilization on a 96-well plate.Tanguay_ZF_120hpf_CRAN is one of one assay component(s) measured or calculated from the Tanguay_ZF_120hpf assay. It is designed to make measurements of zebrafish development as detected with brightfield microscopy of developing zebrafish embryos.Data from the assay component Tanguay_ZF_120hpf_CRAN was analyzed into 1 assay endpoints. This assay endpoint, Tanguay_ZF_120hpf_CRAN, was analyzed in the positive analysis fitting direction relative to DMSO as the negative control and baseline of activity. […]
(§2) Zebrafish husbandry: Tropical 5D wild-type adult zebrafish were housed in at an approximate density of 1000 per 100 gallon tank at the Sinnhuber Aquatic Research Laboratory, Oregon State University, Corvallis, OR. […] At 24 hpf, embryos were assessed for photomotor response using a custom photomotor response analysis tool (PRAT) and for developmental toxicity endpoints (MO24: mortality at 24 hpf, DP: developmental progression, SM: spontaneous movement, and NC: notochord distortion). At 120 hpf, locomotor activity was measured using Viewpoint Zebralab and assessed for 13 endpoints. […] If mortality occurred for an embryo (at either 24 or 120 hpf), the non-mortality endpoints were not measured.

The nature of experiment [3]: Tanguay_ZF_120hpf_AXIS: Oregon State University Tanguay Lab 120 Hour Post-fertilization zebrafish Assay for Axial Malformation (AID 2284398). The essentials: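 Dechorionated 5D wild-type zebrafish embryos exposed statically, one per well, from 6 to 120 hpf at 28C, 0.64% DMSO. Axial malformation scored as present/absent by brightfield microscopy at 120 hpf; dead embryos not scored.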

Experiment [4] in a line: Tanguay_ZF_120hpf_MORT: Oregon State University Tanguay Lab 120 Hour Post-fertilization zebrafish Assay for Mortality (AID 2284399). The essentials: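 Dechorionated wild-type Tropical 5D zebrafish embryos, one per well from 6 hpf, static exposure to 120 hpf at 28C in sealed dark plates, 0.64% DMSO final. Mortality scored as binary by brightfield at 24 and 120 hpf.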
Experiment [5] is described as follows: Tanguay_ZF_120hpf_EDEM: Oregon State University Tanguay Lab 120 Hour Post-fertilization zebrafish Assay for Edema Malformation (AID 2284400). The procedure: as §1, with “plate.Tanguay_ZF_120hpf_EDEM” for “plate.Tanguay_ZF_120hpf_CRAN”, “Tanguay_ZF_120hpf_EDEM” for “Tanguay_ZF_120hpf_CRAN”, “Tanguay_ZF_120hpf_EDEM,” for “Tanguay_ZF_120hpf_CRAN,”
as §2

A short description of experiment [6]: Tanguay_ZF_120hpf_MUSC: Oregon State University Tanguay Lab 120 Hour Post-fertilization zebrafish Assay for Muscle Malformation (AID 2284401). The protocol:
as §1, with “plate.Tanguay_ZF_120hpf_MUSC” for “plate.Tanguay_ZF_120hpf_CRAN”, “Tanguay_ZF_120hpf_MUSC” for “Tanguay_ZF_120hpf_CRAN”, “Tanguay_ZF_120hpf_MUSC,” for “Tanguay_ZF_120hpf_CRAN,”
as §2

A short description of experiment [7]: Tanguay_ZF_120hpf_BRN: Oregon State University Tanguay Lab 120 Hour Post-fertilization zebrafish Assay for Brain Region Malformation (AID 2284402). The method in brief: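 Dechorionated wild-type Tropical 5D zebrafish embryos exposed statically from 6 to 120 hpf at 28C, one per well, 0.64% DMSO final. Brain malformation scored at 120 hpf by brightfield as present/absent; dead embryos not scored.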

Experiment [8] in a line: Tanguay_ZF_120hpf_TCHR: Oregon State University Tanguay Lab 120 Hour Post-fertilization zebrafish Assay for Touch Responsive (AID 2284403). The procedure:
as §1, with “plate.Tanguay_ZF_120hpf_TCHR” for “plate.Tanguay_ZF_120hpf_CRAN”, “Tanguay_ZF_120hpf_TCHR” for “Tanguay_ZF_120hpf_CRAN”, “Tanguay_ZF_120hpf_TCHR,” for “Tanguay_ZF_120hpf_CRAN,”
as §2

A short description of experiment [9]: Tanguay_ZF_120hpf_ANY: Oregon State University Tanguay Lab 120 Hour Post-fertilization zebrafish Assay for Any Mortality and Malformation (AID 2284404). The essentials:
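Dechorionated Tropical 5D wild-type embryos, one per well from 6 hpf, static exposure in sealed, dark plates at 28C until 120 hpf, 0.64% DMSO final. Brightfield scoring of mortality and malformations as binary presence/absence, pooling 13 morphology endpoints.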

Experiment [10] in a line: CCTE_Padilla_ZF_Score.Craniofacial: CCTE's 144 Hour Post-fertilization zebrafish Assay Score for Craniofacial Malformation, Padilla Lab (AID 2284405). The essentials:
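Wild-type zebrafish embryos (with chorions), one per well in 10% Hanks', were dosed at 6–8 hpf in sealed plates and kept at 26C. They were rinsed at 5 dpf. At 6 dpf two blinded assessors scored craniofacial malformations by brightfield stereomicroscopy.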

The source made the active and inactive calls. The calls were made as follows: active = hit-call score of the fitted dose curve at least 0.9, where 1 is the maximum; inactive = score below 0.9.

Usually AC50 stands for the concentration giving half of the maximal activity seen. Take `CCNS(=O)(=O)C(F)(F)C(F)(F)C(F)(F)C(F)(F)C(F)(F)C(F)(F)C(F)(F)C(F)(F)F`: the compound was classed as inactive in [1], in experiment [4], in [6], in [7], in experiment [8] and in [10]. Further, the AC50 in [2] was 75.6 µM (active); in experiment [3] it was 70.1 µM (active); in experiment [5], 62.9 µM (active); in experiment [9], 62.1 µM (active).
